# From PubChem BioAssay
# The full list was thinned out, with hits kept by preference.
# Pf Dd2 growth – qHTS Primary assay for Inhibitors of Plasmodium falciparum Dd2 growth in vitro; P. falciparum Dd2 growth, SYBR Green, 72 h; Potency, µM (top dose mostly 28.9 µM), without a hit: at the highest dose activity, negative = inhibition, most hits filed as inhibitors; 120,000 tested, 4.3% active; active means well fitted inhibition curve with a large enough effect;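 further: plate controls were DMSO vehicle for no effect and reference drug for full effect; nearly all actives have a fitted effect of over 65% in size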
#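 Readout: SYBR Green fluorescence, 485 nm excitation, 535 nm emission, after ~16 h lysis at 37C. Before that, Dd2-infected red cells (2.5% hematocrit) grew 72 h with compound, 29 uM top final concentration.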
# Starred values were filed as active, the others as inactive; i = inactive; [ ] = remark or other dose. Potency means the concentration at half of the fitted maximal effect.
SMILES,Pf Dd2 growth
C[C@@H]1CN(c2ccc3nnc(-c4ccccn4)n3n2)C[C@H](C)O1,21.1%[44.1 µM]
CC1CCCCN1C(=O)CN1CCSc2ccccc21 (centres undefined),33.0%
O=C(Nc1ccc(F)c(Cl)c1)N(Cc1ccc2c(c1)OCO2)C1CCN(Cc2ccccc2)CC1,8.91µM*
Cc1nc2ccccn2c1C(=O)NC(C)c1cnn(-c2ccccn2)c1C (centres undefined),0.1%
CN(C)c1ccc(-c2ccnc(N[C@H]3CO[C@H]4[C@@H]3OC[C@H]4OC(=O)NC3CCCCC3)n2)cc1,i
COc1ccc(CCC(=O)N2CCC[C@H]2c2nc(-c3ccccc3)no2)cc1,i
O=C(CSc1cn(CC(=O)N2CCCCC2)c2ccccc12)Nc1ccccc1,18.4%
CCCCNC(=O)CCC(=O)NNc1nc2ccccc2c2nc(-c3ccccc3)nn12,-20.8%
O=C(c1ccc(C(F)(F)F)cc1)N1CCC2(C1)C(=NC1CCCCC1)NC(=O)N2c1cc(F)cc(F)c1 (centres undefined),8.91µM*
O=C(NCCc1csc2nc(-c3ccc(F)cc3)nn12)c1cccc(C(F)(F)F)c1,49.3%[5.79 µM]
CCN1CCN(CCNC(=O)C2N(C(C)C)C(=O)C23CCCCC3)CC1 (centres undefined),12.0%
Cc1ccc(C(=O)N2CCC(n3cc(-c4nc(C5CC5)no4)nn3)C2)s1 (centres undefined),10µM*
CNC(=O)C1(N2CCC[C@H]2C(=O)NC2CCOCC2)CCOCC1,0.3%[44.1 µM]
CCc1cccc(NC(=O)c2cc3c(=O)oc4ccc(C)cc4c3s2)c1,68.2%
COc1ccc(-c2cc3c(cn2)CN(Cc2ccccc2)CCN3)cc1OC,11.2µM*
O=C1COCC2(CN1)CN(C(=O)c1ccc(Cl)cc1)C2,-11.6%[44.1 µM]
COc1ccccc1-c1ccc2ncc(Nc3cccc(O)c3)n2n1,12.6µM*
CC1=NOC2(CCCN(CC3CCCCC3)C2)C1 (centres undefined),1.9%[44.1 µM]
COc1ccc2[nH]c3c(c2c1)CCNC31CCN(C(=O)C(C)C)CC1,i
O=C(COc1ccc(F)cc1)N1CCC2(CC1)NC(=O)N(c1ccc(F)cc1)N2,i
COCCN1C(=O)CS(=O)(=O)C12CCN(C(=O)c1ccc(OC)cc1OC)CC2,-6.1%
CCc1ccc(CNC(=O)Cn2c(-c3cccs3)cc3cc(F)ccc32)cc1,18.6%
Cc1ccc(CSc2cn(CC(=O)N3CCCCC3)c3ccccc23)cc1,-18.7%
Cc1ccc(S(=O)(=O)N2CCC(CCC(=O)N3CCN(C)CC3)CC2)cc1,i
CC1=C(C(=O)OCC2CCCCC2)C(c2cccc(Cl)c2Cl)CC(=O)N1 (centres undefined),6.2%
SMILES,Pf Dd2 growth
CCn1nc(C)c(CCC(=O)NC2CCCc3c2[nH]c2ccccc32)c1C (centres undefined),-24.5%
O=C(NCc1ccccc1F)N1C[C@@H](CN2CCCCC2)[C@@H](CO)C1,-2.0%
CCOc1ccc(C(=O)OCc2cc(=O)n3nc(C4CC4)sc3n2)cc1,-6.5%
COc1ccc(-c2noc(C(=O)N3CCCC3)c2[C@H](C)O)cc1,-3.5%[44.1 µM]
CN(C)C(=O)c1noc2c1CN(C(=O)C1COc3ccccc3C1)CC2 (centres undefined),-8.0%
COCCN1CCC(N2CCN(C(=O)c3ccc(F)c(F)c3)CC2)C1=O (centres undefined),-1.0%
O=C(CCCn1cncn1)NC1CC(c2cc(=O)[nH]c(C3CC3)n2)C1 (centres undefined),-14.3%
O[C@]12CCNC[C@H]1CN(Cc1cccc(-c3ccccc3)c1)CC2,8.91µM*
CC(C)c1csc(CN2CC[C@@H](c3ccc4c(c3)OCO4)[C@H](O)C2)n1,-13.9%
Cc1ccc([S+](=O)([O-])c2nnn3c2nc(NCc2ccncc2)c2ccccc23)cc1C,-21.3%
O=C(NCCc1ccc(Cl)cc1)c1ccc(Nc2nc3ccccc3n3nnnc23)cc1,-26.6%
CC(C)(C)c1ccc2c(c1)N(CC(=O)NCCCN1CCN(c3ccccc3F)CC1)C(=O)CO2,-0.4%
CN(Cc1ccc(N2CCCCC2)cc1)C(=O)CCC[C@H]1NC[C@@H]2C[C@H]1CN(Cc1ccccc1)C2,4.47µM*
COc1ccc(/C=C/c2nc(C#N)c(NCc3ccc(C)cc3)o2)cc1OC,-19.9%
O=C1CC(c2c(Cl)cccc2Cl)c2c(ccc3ccccc23)N1 (centres undefined),i
c1ccc(CN2C[C@H]3CCNC[C@H]32)cc1,i
Cc1cc(C(=O)N2C[C@@H](CO)[C@H](c3ccccn3)C2)nn1C,26.6%
CCOC(=O)c1cnc2ccc(C)cc2c1Nc1ccc(N(CC)CC)cc1,4.47µM*
Cc1cc2cc(-c3c(C)noc3C)nc(NCC3CC3)c2o1,i
c1cc(-c2nc(-c3ccc(OC4CNC4)cc3)no2)ccn1,3.98µM*
COc1cccc(-n2c(SCC(=O)N3CCCCC3)nc3c([nH]c4ccccc43)c2=O)c1,-2.8%
Cc1cc(Cl)ccc1-c1ccccc1CN,8.91µM*
O=C(NCc1ccccc1)C1=NO[C@@H]2CN(Cc3ccc(O)c(Cl)c3)C[C@H]12,-26.1%[44.1 µM]
COCCOC1CN(C2CCN(Cc3ccncc3)CC2)C12CCCCC2 (centres undefined),i
CCc1ccc(C2NC(=O)c3[nH]nc(-c4cccc(OC)c4)c32)cc1 (centres undefined),-10.3%
SMILES,Pf Dd2 growth
NS(=O)(=O)c1ccc(CNC(=O)Cn2nc3c(cc2=O)CCCCC3)cc1,-13.1%
CCOC(=O)C1CCN(c2c(C(=O)c3ccc(OCC)cc3)cnc3ccc(OC)cc23)CC1,10µM*
COc1ccc2[nH]c3c(c2c1)CCNC31CCN(C(=O)C2CCCO2)CC1 (centres undefined),1.1%
O=C(Nc1cccc(F)c1)[C@@H]1C[C@@H](c2ccc(F)cc2)N([S+](=O)([O-])c2ccccc2)C1,-26.5%
CC(C)CC(=O)N1C(C(=O)NCC2CCCO2)COC12CCC(C)CC2 (centres undefined),-15.7%
CCC1CN(Cc2cn(-c3ccccc3C)nc2-c2ccc(OC)c(F)c2)CCO1 (centres undefined),11.2µM*
CCC(C)NC(=O)c1ccc2c(c1)sc1nc(-c3ccc(OC)cc3)cn12 (centres undefined),-15.2%
CC(=O)N1CCN(C(=O)c2cccnc2)C[C@H]1C(=O)N[C@@H](CC1CCCCC1)C(N)=O,-5.8%[44.1 µM]
O=C(C1=NO[C@@H]2CN(Cc3ccc(F)cc3)C[C@H]12)N1CCN(c2ccccn2)CC1,-7.5%[44.1 µM]
CCCSc1nnc2n(-c3ccc(OC)cc3)c(=O)c3c4c(sc3n12)COC(C(C)C)C4 (centres undefined),10µM*
O=C(NCc1ccccn1)C1CCN(Cc2cc3n(n2)CCNC3)CC1,-7.5%
COc1ccc(NC(=O)CSc2nncn3c2cc2oc(C)cc23)cc1OC,12.8%
O=C(c1ccccc1Cl)N1CCN(CCc2ccccn2)CC1,3.55µM*
CCOc1ccccc1C1NC(=O)N(CC(=O)Nc2c(C)cccc2CC)C2=C1C(=O)OC2 (centres undefined),i
Cc1[nH]c2ccccc2c1C1(O)C(=O)N(Cc2ccc(Cl)cc2)c2ccccc21 (centres undefined),i[5.79 µM]
CC(C)NC(=O)c1cc2c(Cl)nc3ccccc3c2s1,3.3%
CNC(=O)N1CCC(C2CCN(C3CCN(CCc4ccccc4)CC3)C2)CC1 (centres undefined),-23.4%
CC1=C[C@@H](CN2CCC[C@H]2CO)[C@H](C(C)C)C[C@H]1Cc1nnc(-c2cncn2C)o1,-33.0%[44.1 µM]
c1ccc(-c2nc(-c3cnccn3)no2)c(OC2CCNC2)c1 (centres undefined),i
